The text below walks through data of PubChem BioAssay (NCI).

What all share (test): NCI-60 one-dose screen, 48 h (100 = growth as untreated, 0 = no growth, -100 = all killed)
Common to all, as to conditions: 10 µM unless noted

Assay [1] relates to SR leukemia.
Assay [2] relates to RPMI-8226 leukemia.
The test system of assay [3] is OVCAR-8 ovarian.
Assay [4] deals with OVCAR-5 ovarian.
The subject of assay [5] is OVCAR-4 ovarian.
The subject of assay [6] is SK-OV-3 ovarian.
Assay [7] deals with IGROV1 ovarian.
Assay [8] concerns OVCAR-3 ovarian.
For assay [9], the system named is NCI/ADR-RES ovarian.
For assay [10], the system named is T-47D breast.
Assay [11] deals with BT-549 breast.
For assay [12], the system named is SW-620 colon.
In assay [13] the test system is MCF7 breast.
Assay [14] concerns HCT-116 colon.
In assay [15] the test system is HCC-2998 colon.
Assay [16] concerns KM12 colon.
Assay [17] has as its system MDA-MB-435 melanoma.
Assay [18] deals with HS 578T breast.

The panel holds about 83,000 compounds, 20% with a hit somewhere; the sample as a whole holds those more often.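 The endpoint reported here, percent growth, reads 100 for growth as untreated, 0 for no net growth and -100 for all cells dead.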 A number with no mark means an inactive call. Active and inactive are the calls of the source. Rule for the calls: active = growth percent below 10; inactive = the rest.

For `NC(=O)[C@@H]1CC2CCC1C2` (stereo partly drawn), the growth in assay [1] was 90.6%; in [2], 93.3%; in [3], 108%; in assay [4], 95%; in [5] it was 106%; in [6] it was 101%. Further, the growth was 110% in assay [7]; 93.4% in assay [8]; 121% in assay [9]; 113% in assay [10]; 94.2% in assay [11]; 94% in assay [12]. Also, the growth in assay [13] was 103%; in assay [14] it was 101%; in assay [15], 121%; in assay [16], 102%.

With `C/C(=N/NC(N)=S)C(=O)O`, the growth in assay [1] is 90%; in [2] it was 75.2%; in assay [3] it was 71.2%; in assay [4] it was 91.1%; in assay [5] it was 85.5%; in [6], 107%. In addition, the growth in assay [7] was 56.7%; in assay [8], 77%; in assay [9], 65.3%; in [10] it was 28.6%; in [11], 102%; in assay [17], 85.8%. Besides, the growth in assay [12] was 77.6%; in [13], 26.2%; in assay [14], 10.6%; in assay [15] it was 94.3%; in assay [16], 109%.

For `CCCCCCCC(=O)SCC/C=C/[C@@H]1CC(=O)NCc2cccc(n2)CN(Cc2ccc(Cl)cc2)CC(=O)N[C@@H](C(C)C)C(=O)O1`, the growth in assay [1] was 8.39% (active); in assay [2] it was 8.51% (active); in assay [3], -0.619% (active); in assay [4], -5.64% (active); in assay [5], 28%; in assay [6], -24.5% (active). The growth in assay [8] was 3.13% (active); in [18] it was -5.68% (active); in assay [9], 13%; in [10], 30.9%; in assay [11], 38.8%; in [17], 6.92% (active). Besides, the growth in assay [12] is 16.7%; in assay [13], 9.09% (active); in assay [14], -1.93% (active); in assay [15], -24.2% (active); in assay [16], 5.69% (active).

In the case of `Fc1ccc(Nc2ccc3c(OCCCN4CCOCC4)cccc3n2)cc1F`, the growth was 28% in [1]; 41.3% in [2]; 117% in assay [3]; 67.8% in [4]; 79% in [5]; 96.9% in assay [6]. For the same compound, the growth in [7] is 82.4%; in [8] it was 85.8%; in assay [18] it was 67.5%; in assay [10] it was 78%; in assay [11] it was 86.1%; in assay [17], 78.7%. For the same compound, the growth in [12] was 47.6%; in [13], 61.3%; in [14], 78.5%; in assay [15], 66.3%; in assay [16] it was 16.1%.

`CCCCC[C@H]1C/C=C2/C(=O)C=C[C@@H]2C/C=C\CCCC(=O)O[C@@H](CCCCC)C/C=C2/C(=O)C=C[C@@H]2C/C=C\CCCC(=O)O1`: the growth in assay [1] is -21.5% (active); in assay [2] it was -30.4% (active); in [3], -20.7% (active); in assay [4], -68.2% (active); in assay [5] it was -74.3% (active); in [6], -52.7% (active). Moreover, the growth in [8] was -93.5% (active); in [18], 4.33% (active); in [9], -2.14% (active); in assay [10], -74.8% (active); in assay [11], -72.9% (active); in [17], -78.9% (active). Also, the growth in assay [12] is -54.1% (active); in assay [13], -70.9% (active); in [14], -96.4% (active); in [15], -79.5% (active); in assay [16] it was -86.3% (active).

Regarding `COC(=O)[C@]12CC[C@@H](C)[C@H](C)[C@@H]1C1=CC[C@@H]3[C@@](C)(CC#N)C4=C(C[C@@]3(C)[C@]1(C)CC2)OC[C@]4(C)C=O`, the growth in assay [1] was 2.49% (active); in assay [2] it was 2.46% (active); in assay [3], 5.29% (active); in assay [4], -48.3% (active); in assay [5], 10%; in assay [6] it was 0.91% (active). Moreover, the growth in assay [8] was -59.6% (active); in assay [18] it was -0.493% (active); in assay [9] it was -11.3% (active); in assay [10], -9.08% (active); in [11], -15.2% (active); in assay [17], 3.05% (active). Moreover, the growth is 0.614% (active) in assay [12]; -10.2% (active) in assay [13]; 3.7% (active) in assay [14]; -45.3% (active) in assay [15]; 4.23% (active) in [16].

Regarding `COC(=O)C(Cc1ccccc1)n1cc(COc2nc(Cl)nc(Nc3ccc(Cl)cc3)n2)nn1` (stereo not drawn), the growth in assay [1] is 66.8%; in assay [2], 72.7%; in assay [3] it was 96.1%; in assay [4], 116%; in assay [5], 104%; in assay [6], 106%. Also, the growth in [7] is 99%; in assay [8], 87.2%; in [18] it was 81.6%; in assay [10], 78.9%; in assay [11], 99.6%; in assay [17] it was 105%. For the same compound, the growth in assay [12] is 99.8%; in [13], 78.1%; in assay [14], 100%; in assay [15] it was 101%; in [16], 96.5%.
